From PubChem BioAssay AID1159580 (chemical genetic matrix, 2015)
Where “and” joins values, the source holds several entries; their conditions need not be identical. Identical values can stand only once. Out of some 5,500 compounds screened, about 2,000 (36%) were called active. About 18% were inconclusive and are not listed. Rule as the data show it: active = normalized growth mostly below about 0.91 (no sharp cut-off); inconclusive = no clear call, values can overlap the other calls; inactive = mostly above about 0.92. Some of the results follow.

Assay: chemical genetic growth profiling, strain panel (AID 1159580);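 also: tested at 20 µM; growth read once vehicle control cultures reached saturation at 30 °C; 1 = growth at the plate median or of vehicle wells; lower values mean less growth of the strain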
Conditions: S. cerevisiae deletion strains, growth OD

Measured: normalized growth

O=c1cccc2n1CC1CC2CN2CCCC[C@@H]12 (some centres undefined)
inactive: locus YAL013W, strain DEP1, active compounds read low 0.999 | locus YAL021C, strain ccr4, active compounds read low 0.999 | locus YAL026C, strain drs2, active compounds read low 0.983 | locus YAL030W, strain snc1, active compounds read low 0.979 | locus YBL061C, strain skt5, active compounds read low 0.983 | locus YBR009C, strain hhf1, active compounds read low 0.947 | locus YBR021W, strain FUR4, active compounds read low 1.01 | locus YBR023C, strain chs3, active compounds read low 0.974 | locus YBR171W, strain sec66, active compounds read low 0.974 | locus YBR229C, strain ROT2, active compounds read low 0.953 | locus YBR231C, strain swc5, active compounds read low 0.97 | locus YBR279W, strain paf1, active compounds read low 0.988 | locus YCL011C, strain gbp2, active compounds read low 0.983 | locus YCL016C, strain dcc1, active compounds read low 0.976 | locus YCL029C, strain bik1, active compounds read low 0.974 | locus YCL061C, strain MRC1, active compounds read low 0.985 | locus YCL069W, strain vba3, active compounds read low 0.98 | locus YCR088W, strain abp1, active compounds read low 0.973 | locus YDL005C, strain med2, active compounds read low 0.982 | locus YDL035C, strain GPR1, active compounds read low 1 | locus YDL040C, strain nat1, active compounds read low 0.961 | locus YDL074C, strain BRE1, active compounds read low 1.01 | locus YDL101C, strain DUN1, active compounds read low 0.992 | locus YDL134C, strain PPH21, active compounds read low 0.989 | locus YDL185W, strain tfp1, active compounds read low 0.971 | locus YDL192W, strain arf1, active compounds read low 0.99 | locus YDR001C, strain nth1, active compounds read low 0.968 | locus YDR069C, strain doa4, active compounds read low 0.982 | locus YDR101C, strain arx1, active compounds read low 1.03 | locus YDR137W, strain rgp1, active compounds read low 0.994 | locus YDR150W, strain NUM1, active compounds read low 0.992 | locus YDR159W, strain sac3, active compounds read low 0.938 | locus YDR162C, strain NBP2, active compounds read low 0.987 | locus YDR195W, strain ref2 0.946 | locus YDR297W, strain sur2, active compounds read low 0.977 | locus YDR318W, strain mcm21, active compounds read low 0.978 | locus YDR334W, strain swr1, active compounds read low 0.978 | locus YDR335W, strain msn5, active compounds read low 0.987 | locus YDR388W, active compounds read low 0.985 | locus YDR392W, strain spt3, active compounds read low 0.876 | locus YDR502C, strain sam2, active compounds read low 0.981 | locus YEL003W, strain gim4, active compounds read low 0.985 | locus YEL037C, strain rad23, active compounds read low 0.983 | locus YEL061C, strain CIN8 (second series), active compounds read low 0.974 | locus YEL061C, strain CIN8, active compounds read low 0.991 | locus YER015W, strain faa2, active compounds read low 0.976 | locus YER016W, strain bim1, active compounds read low 0.971 | locus YER110C, active compounds read low 0.972 | locus YER111C, strain swi4, active compounds read low 0.977 | locus YER155C, strain BEM2 (second series), active compounds read low 0.973 | locus YER155C, strain BEM2, active compounds read low 1 | locus YER167W, strain BCK2, active compounds read low 0.987 | locus YFR010W, strain ubp6, active compounds read low 0.972 | locus YGL078C, strain dbp3, active compounds read low 0.991 | locus YGL086W, strain mad1, active compounds read low 1.04 | locus YGL167C, strain pmr1, active compounds read low 0.968 | locus YGL173C, strain kem1, active compounds read low 0.981 | locus YGL227W, strain vid30, active compounds read low 0.974 | locus YGL240W, strain doc1, active compounds read low 0.962 | locus YGL248W, strain PDE1, active compounds read low 0.986 | locus YGL253W, strain hxk2, active compounds read low 0.982 | locus YGR135W, strain pre9, active compounds read low 0.982 | locus YGR229C, strain SMI1, active compounds read low 0.993 | locus YGR252W, strain gcn5, active compounds read low 0.968 | locus YHR013C, strain ard1, active compounds read low 0.928 | locus YHR027C, strain rpn1, active compounds read low 0.982 | locus YHR030C, strain SLT2, active compounds read low 0.996 and 1.02 | locus YHR079C, strain IRE1 (second series), active compounds read low 0.986 | locus YHR079C, strain IRE1, active compounds read low 1.02 | locus YHR094C, strain hxt1, active compounds read low 0.967 | locus YHR129C, strain ARP1, active compounds read low 0.983 | locus YHR142W, strain chs7, active compounds read low 1 | locus YHR200W, strain rpn10, active compounds read low 0.975 | locus YIL066C, strain RNR3, active compounds read low 0.987 | locus YIL073C, strain SPO22, active compounds read low 0.967 | locus YIL125W, strain kgd1, active compounds read low 0.986 | locus YIR030C, strain dcg1, active compounds read low 0.984 | locus YJL092W, strain hpr5, active compounds read low 0.981 | locus YJL095W, strain BCK1 (second series), active compounds read low 0.978 | locus YJL095W, strain BCK1, active compounds read low 1 and 1.01 | locus YJL115W, strain asf1, active compounds read low 0.988 | locus YJL129C, strain trk1, active compounds read low 0.982 | locus YJL134W, strain LCB3, active compounds read low 0.983 | locus YJL154C, strain vps35, active compounds read low 0.98 | locus YJL164C, strain tpk1, active compounds read low 0.984 | locus YJL166W, strain qcr8, active compounds read low 1.01 | locus YJL168C, strain set2, active compounds read low 0.99 | locus YJL187C, strain SWE1 (second series), active compounds read low 0.995 | locus YJL187C, strain SWE1, active compounds read low 0.99
